The campaign covered roughly 63,000 compounds. About 1,100 (1.7%) were called active. Cut-off read from the data, not from the text of the source: active = cytotoxicity above about 50%; inactive = the rest. The full list was thinned out, with actives kept by preference. Results with a measured potency or affinity are listed apart.
assay: HPDE-C7 pancreatic duct cell viability loss – fluorescence, HTS (AID 430); details: HPDE-C7 pancreatic duct cells viability, at 10 µM, active compounds read high;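 note: cells exposed to compound for 48 hours before viability readout; 0% = vehicle and 100% = reference cytotoxic drug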

SMILES | cytotoxicity
Nc1nc2nccc(-c3ccc(Cl)cc3)n2n1 | 3.6% (inactive)
CCOC(=O)c1ccc(NC(=O)N2CCN(S(C)(=O)=O)CC2)cc1 | -1.4% (inactive)
c1ccc2nc3c(nc2c1)sc1nc2ccccc2n13 | -6.8% (inactive)
Cc1cc(C)c2c(CC(=O)NCc3ccco3)coc2c1 | 4.1% (inactive)
Cc1cc(C)c2[nH]c(=O)c(CN(Cc3ccc4c(c3)OCO4)Cc3nnnn3C3CCCC3)cc2c1 | 14.9% (inactive)
CC(=O)c1c(C)[nH]c(C(=O)OCC(=O)Nc2cc(C)on2)c1C | 7.8% (inactive)
Cc1ccc2[nH]c3c(c2c1)CCc1cn[nH]c1-3 | 43.6% (inactive)
Brc1cnn(-c2nc(N3CCOCC3)nc(N3CCOCC3)n2)c1 | 5.8% (inactive)
Nc1nc2n(n1)C(c1cccc(Cl)c1)CC(c1ccc(F)cc1)N2 (stereo not drawn) | 10.8% (inactive)
Cc1nc2sc(C(c3cccs3)N3CCC(C(N)=O)CC3)c(O)n2n1 (stereo not drawn) | -20.4% (inactive)
COc1cc(C2C(C#N)=C(C)NC3=C2C(=O)c2ccccc23)cc(OC)c1OC (stereo not drawn) | 76.3% (active)
CS(=O)(=O)c1ncc(Cl)c(C(=O)Nc2ccc(N3CCOCC3)cc2)n1 | 72.4% (active)
Cc1nc(SCc2cccc(F)c2)[nH]c(=O)c1C#N | -9.7% (inactive)
CCc1ccc(C(=O)N2CCN(c3ccc(F)cc3)CC2)s1 | -18.1% (inactive)
O=C1c2ccccc2NC(c2ccc(F)cc2)N1Cc1ccco1 (stereo not drawn) | 1.1% (inactive)
CCOc1ccccc1N1CCN(Cc2cccc(OC)c2OC)CC1 | -10.5% (inactive)
CCN1CCN(c2cc(=O)n(C3CCCCC3)c(=O)[nH]2)CC1 | -14.2% (inactive)
O=C(Nc1ccc(Cl)cc1)Nc1ccccc1C(=O)NCc1ccco1 | 8.1% (inactive)
CCn1cc(C(=O)NC2CCCCCC2)c2cc(OC)c(OC)cc2c1=O | -1.3% (inactive)
O=C1CC(c2ccc(F)cc2)Cc2nc(N3CCN(c4ccccc4)CC3)ncc21 (stereo not drawn) | 4.6% (inactive)
C=C(C)COc1ccc2c3c(c(=O)oc2c1OCC(=C)C)CCC3 | 11.5% (inactive)

SMILES | cytotoxicity
Fc1cccc(Cl)c1CSc1nnnn1-c1ccc2c(c1)OCO2 | 53.7% (active)
CC(=O)NC(Cc1c[nH]c2ccccc12)C(=O)N1CCc2ccccc2C1 (stereo not drawn) | 4.8% (inactive)
COc1cccc(-c2nn3c(-c4ccco4)nnc3s2)c1 | -0.7% (inactive)
O=S(=O)(Nc1cccc(-c2cn3ccsc3n2)c1)c1ccc(F)cc1 | 33.8% (inactive)
CCOc1cccc(C(=O)Nc2cccc(-c3nc4ncccc4o3)c2C)c1 | 4.2% (inactive)
Cc1cccc(N2CCN(C(=O)c3ccncc3)CC2C)c1 (stereo not drawn) | -2.2% (inactive)
C/C=C/COC(=O)c1[nH]c2c(c1C)C(=O)CC(c1ccc(N(C)C)cc1)C2 (stereo not drawn) | 11.6% (inactive)
O=S(=O)(c1ccc(Oc2ccc(-c3nnco3)cc2)nc1)N1CCC(Cc2ccccc2)CC1 | 62.7% (active)
O=C1CC(N2CCN(c3nc4ccccc4s3)CC2)C(=O)N1Cc1cccs1 (stereo not drawn) | 12.3% (inactive)
CC1=C(C(=O)OCC2CCCO2)C(c2cccc(O)c2)NC(=O)N1 (stereo not drawn) | -6.4% (inactive)
CC1(C)Cc2c(sc3c2c(=N)n(Cc2ccco2)c(=O)n3CC(=O)Nc2ccccc2)CO1 | 5.3% (inactive)
CC(=O)c1sc(NC(=O)c2ccc(Cn3cc(Br)cn3)o2)nc1C | 3.3% (inactive)
COc1ccccc1NC(=O)CSc1nnnn1-c1ccc2c(c1)OCO2 | -9.1% (inactive)
CCC1CCCCN1C(=O)Cn1c(=O)n(CCC(=O)NCc2ccco2)c(=O)c2sccc21 (stereo not drawn) | -4.6% (inactive)
COc1ccccc1OCCCCNCCO | -0.7% (inactive)
CC1(C)CC(=O)C2=C(C1)N(CCN1CCOCC1)C1=C(C(=O)CC(C)(C)C1)C2c1cccc(Cl)c1 | 3.8% (inactive)
CCOc1ccccc1NC(=O)Cn1nnc(C(=O)NCc2ccco2)c1N | 63% (active)
Nc1nc(NC(=O)c2ccco2)nn1-c1ccccc1 | 2% (inactive)
CCCCS(=O)(=O)C(=C1Nc2ccccc2N1)S(=O)(=O)CCCC | -0.6% (inactive)
O=C(CCS(=O)(=O)c1ccc(Br)cc1)N1CCN(c2ccccc2)CC1 | -1.2% (inactive)
CCC(=O)Nc1c(C#N)c2nc3ccccc3nc2n1-c1ccccc1C | 2.9% (inactive)

SMILES | cytotoxicity
CSCCC(NC(=O)OC(C)(C)C)C(=O)NC(CC(C)C)C(N)=O (stereo not drawn) | -35.4% (inactive)
COc1ccc(C(=O)NC2CCN(C(=O)NC3CCCCC3)CC2)cc1 | -6.7% (inactive)
CS(=O)(=O)c1ccc2nc(NC(=O)c3cccs3)sc2c1 | -8.3% (inactive)
O=C(c1cccc(F)c1)N1CCN(c2cccc(Cl)c2)CC1 | 36.5% (inactive)
O=C(Oc1ccc2c(c1)OCO2)c1cccs1 | -3.4% (inactive)
CC1=C(C(=O)OC2CCCCC2)C(c2ccc(C)o2)C2=C(CCCC2=O)N1 (stereo not drawn) | -7% (inactive)
c1ccc2c(c1)Cn1nnnc1-2 | 1.3% (inactive)
Cc1ccc(Cc2c(C)nc3nc(SCC(=O)NCc4ccco4)nn3c2C)cc1 | 61.8% (active)
O=S(=O)(c1ccccc1Cl)N1CCCC(c2nc(-c3cccnc3)no2)C1 (stereo not drawn) | 2% (inactive)
Cc1nc2ccc(C(=O)c3ccccc3)cc2[nH]1 | -13.6% (inactive)
CCN(CC)C(=O)CSc1nnc(-c2ccccc2)n1N | -1.9% (inactive)
COC(=O)c1c(C)n(-c2ccccc2)c2ccc(O)cc12 | 11.1% (inactive)
COc1cc(OC)cc(C(=O)NC2CCN(Cc3nnnn3Cc3cccs3)CC2)c1 | -7.1% (inactive)
CCCOC(=O)CSC1=C(C#N)C(c2ccc3c(c2)OCO3)CC(=O)N1 (stereo not drawn) | 65.3% (active)
COC(=O)c1ccc(Oc2nc(C)cc(Oc3ccccc3)n2)cc1 | -4.8% (inactive)
Cc1ccc(S(=O)(=O)NCCCN2CCOCC2)cc1C | -25% (inactive)
O=C(CSc1nc2sc3c(c2c(=O)n1-c1ccccc1)CCCC3)NCc1ccco1 | 85.6% (active)
CN1CCN(c2ccccc2NC(=O)Cc2cn(C)c3ccccc23)CC1 | -5.4% (inactive)
Cc1cc(N2C(=O)C(=O)/C(=C(/O)c3ccc(F)cc3)C2c2ccc(Cl)cc2)no1 (stereo not drawn) | 34.6% (inactive)
CCC(C)(NC(=O)c1ccc(=O)[nH]c1)C(=O)NC1CCCC1 (stereo not drawn) | -7% (inactive)
COc1ccc2[nH]c3c(N4CCN(Cc5ccc6c(c5)OCO6)CC4)ncnc3c2c1 | 50.6% (active)

— PubChem BioAssay AID430 (Sanford-Burnham Center for Chemical Genomics, 2006)
